From PubChem BioAssay (EPA / NIEHS)
“And” between values parts separate entries of the source, which are not always exact repeats. Identical values can stand only once. Inconclusive results are not listed. The source holds several records for some structures; these can differ, active in one and inactive in another. The source made the active and inactive calls. The calls were made as follows, unless noted: active = hit-call score of the fitted dose curve at least 0.9, where 1 is the maximum; inactive = score below 0.9.

Columns and labels:
[1] = read-out: E-selectin (Homo sapiens) (UniProt P16581); experiment: BSK_3C_Eselectin: BioMAP Diversity Plus: 3C Assay for Eselectin Biomarker Activity (AID 2283015); conditions: primary human endothelial cells (HUVEC); actives raise or lower the signal
In short: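 Endpoint derived by bidirectional fitting against DMSO vehicle; signal is ELISA-detected E-selectin from primary HUVEC at 24 h post-dosing, with parallel SRB staining (0.1% SRB, 560 nm) flagging cytotoxicity.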

[2] = read-out: Interleukin-1 alpha (IL1a), IL1A (gene 3552); experiment: BSK_BE3C_IL1a: BioMAP Diversity Plus: BE3C Assay for Interleukin-1 alpha (IL1a) Biomarker Activity (AID 2283016); conditions: primary human bronchial epithelial cells; actives raise or lower the signal
In short: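 Human primary bronchial epithelial cells, 24 h chemical exposure; IL-1a quantified by ELISA, fitted bidirectionally against DMSO. Cytotoxicity assessed in parallel by SRB total-protein staining at the time of measurement.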

[3] = read-out: Monocyte Chemoattractant Protein-1 (MCP1), CCL2 (gene 6347); experiment: BSK_3C_MCP1: BioMAP Diversity Plus: 3C Assay for Monocyte Chemoattractant Protein-1 (MCP1) Biomarker Activity (AID 2283017); conditions: primary human endothelial cells (HUVEC); actives raise or lower the signal
In short: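 Using human vascular primary endothelium, researchers measured MCP-1 by ELISA 24 h after treatment, with DMSO serving as negative control for bidirectional fitting.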

[4] = read-out: Monocyte Chemoattractant Protein-1 (MCP1), CCL2 (gene 6347); experiment: BSK_4H_MCP1: BioMAP Diversity Plus: 4H Assay for Monocyte Chemoattractant Protein-1 (MCP1) Biomarker Activity (AID 2283018); conditions: primary human endothelial cells (HUVEC); actives raise or lower the signal
In short: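 Human umbilical vein endothelial cells (4H system) exposed to chemicals for 24 h in 96-well format. MCP-1 measured by ELISA; bidirectional fitting against DMSO, with SRB total-protein staining in parallel cultures for cytotoxicity.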

[5] = read-out: Human Leukocyte Antigen - DR isotype (HLADR), HLA-DRA (gene 3122); experiment: BSK_3C_HLADR: BioMAP Diversity Plus: 3C Assay for Human Leukocyte Antigen - DR isotype (HLADR) Biomarker Activity (AID 2283019); conditions: primary human endothelial cells (HUVEC); actives raise or lower the signal
In short: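 Compound added to primary HUVEC cultures, 24 h incubation, then HLA-DR determined by ELISA; endpoint derived by bidirectional fitting relative to DMSO negative control.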

[6] = read-out: Interleukin-8 (IL8), CXCL8 (gene 3576); experiment: BSK_3C_IL8: BioMAP Diversity Plus: 3C Assay for Interleukin-8 (IL8) Biomarker Activity (AID 2283020); conditions: primary human endothelial cells (HUVEC); actives raise or lower the signal
In short: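 Primary human umbilical vein endothelial cells were dosed for 24 h. IL-8 was quantified by ELISA and fitted bidirectionally against DMSO. Cytotoxicity was assessed in parallel cultures by SRB staining at 560 nm.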

[7] = read-out: Monokine induced gamma interferon (MIG), CXCL9 (gene 4283); experiment: BSK_3C_MIG: BioMAP Diversity Plus: 3C Assay for Monokine induced gamma interferon (MIG) Biomarker Activity (AID 2283021); conditions: primary human endothelial cells (HUVEC); actives raise or lower the signal;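 as to AC50: MIG protein level measured by immunoassay in the treated endothelial cultures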
In short: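 HUVEC primary endothelial cultures dosed with chemical; MIG quantified by ELISA at 24 h. Data fitted bidirectionally against DMSO control, with parallel SRB total-protein staining for cytotoxicity.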

[8] = BSK_3C_SRB: Viability Assessment in the BioMAP Diversity Plus: 3C Assay (AID 2283023); conditions: primary human endothelial cells (HUVEC);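 also: fitted both ways against DMSO so a hit may be signal rise or drop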
In short: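 Overt cytotoxicity is gauged in parallel confluent HUVEC cultures by SRB total-protein staining at the time of biomarker measurement, 24 h after dosing. Gain or loss of signal is fitted versus DMSO.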

[9] = read-out: Matrix Metallopeptidase 1 (MMP1), MMP1 (gene 4312); experiment: BSK_BE3C_MMP1: BioMAP Diversity Plus: BE3C Assay for Matrix Metallopeptidase 1 (MMP1) Biomarker Activity (AID 2283024); conditions: primary human bronchial epithelial cells; actives raise or lower the signal
In short: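 Human primary bronchial epithelial cells (BE3C system) dosed for 24 h; MMP-1 quantified by ELISA. Bidirectional fit against DMSO; cytotoxicity tracked in parallel cultures by SRB total-protein staining.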

[10] = BSK_3C_Vis: BioMAP Diversity Plus: 3C Assay for Morphology Visualization (AID 2283025); conditions: primary human endothelial cells (HUVEC);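 also: fitted both ways so gain or loss versus DMSO counts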;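 as to AC50: light microscopy image of cell morphology used as background control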
In short: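 Human umbilical vein endothelial cell morphology was inspected by light microscopy 24 h after chemical dosing; scored bidirectionally relative to DMSO.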

[11] = read-out: Pselectin, SELP (gene 6403); experiment: BSK_4H_Pselectin: BioMAP Diversity Plus: 4H Assay for Pselectin Biomarker Activity (AID 2283026); conditions: primary human endothelial cells (HUVEC); actives raise or lower the signal
In short: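 Primary human umbilical vein endothelial cells were treated 24 h, and cell-surface P-selectin was then quantified by ELISA. Bidirectional fit versus DMSO; cytotoxicity checked in parallel cultures by SRB total-protein staining.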

[12] = BSK_4H_SRB: Viability Assessment in the BioMAP Diversity Plus: 4H Assay (AID 2283027); conditions: primary human endothelial cells (HUVEC);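 also: cells exposed to compound for 24 h before staining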;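 as to AC50: curves fitted both ways versus DMSO so AC50 may be loss or gain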
In short: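 Human umbilical vein endothelial cells, 24 h after chemical dosing; total protein measured by 0.1% sulforhodamine B staining after 10% TCA fixation, read at 560 nm. Bidirectional fitting against DMSO.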

[13] = BSK_BE3C_SRB: Viability Assessment in the BioMAP Diversity Plus: BE3C Assay (AID 2283028); conditions: primary human bronchial epithelial cells;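 as to AC50: fitted both ways so AC50 may mark signal gain or loss versus DMSO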
In short: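 SRB total-protein staining (0.1%, after TCA fixation) of chemically dosed human bronchial epithelial primary cells at 24 h; DMSO serves as the negative control for bidirectional curve fitting.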

[14] = read-out: Thrombomodulin, THBD (gene 7056); experiment: BSK_3C_Thrombomodulin: BioMAP Diversity Plus: 3C Assay for Thrombomodulin Biomarker Activity (AID 2283029); conditions: primary human endothelial cells (HUVEC); actives raise or lower the signal
In short: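 Human umbilical vein endothelial cells were exposed to chemicals for 24 h; cell-surface thrombomodulin quantified by ELISA, with bidirectional fitting against DMSO baseline.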

[15] = read-out: Urokinase-type plasminogen activator receptor (uPAR), PLAUR (gene 5329); experiment: BSK_4H_uPAR: BioMAP Diversity Plus: 4H Assay for Urokinase-type plasminogen activator receptor (uPAR) Biomarker Activity (AID 2283030); conditions: primary human endothelial cells (HUVEC); actives raise or lower the signal
In short: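 Endpoint derived via bidirectional curve fitting against DMSO baseline; readout was ELISA detection of uPAR on umbilical vein endothelial cells at 24 h post-treatment, with SRB-stained parallel cultures assessing cytotoxicity.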

[16] = read-out: Vascular endothelial growth factor receptor 2 (Homo sapiens) (UniProt P35968); experiment: BSK_4H_VEGFRII: BioMAP Diversity Plus: 4H Assay for Vascular endothelial growth factor receptor 2 (VEGFR2) Biomarker Activity (AID 2283031); conditions: primary human endothelial cells (HUVEC); actives raise or lower the signal;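 as to AC50: cell-surface VEGFR2 protein level quantified by ELISA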
In short: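 In this multiplexed HUVEC system, biomarker ELISA was performed after 24 h chemical exposure. Parallel SRB staining (TCA fixation, 560 nm) tracked cytotoxicity; DMSO served as baseline.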

[17] = read-out: Human Leukocyte Antigen - DR isotype (HLADR), HLA-DRA (gene 3122); experiment: BSK_BE3C_HLADR: BioMAP Diversity Plus: BE3C Assay for Human Leukocyte Antigen - DR isotype (HLADR) Biomarker Activity (AID 2283032); conditions: primary human bronchial epithelial cells; actives raise or lower the signal
In short: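 Human primary bronchial epithelial cells (BE3C system) exposed to compound for 24 hours; cell-surface HLA-DR measured by ELISA, fitted bidirectionally relative to DMSO. Total protein by SRB in parallel cultures tracked cytotoxicity.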

[18] = read-out: Vascular cell adhesion molecule 1 (VCAM1), VCAM1 (gene 7412); experiment: BSK_4H_VCAM1: BioMAP Diversity Plus: 4H Assay for Vascular cell adhesion molecule 1 (VCAM1) Biomarker Activity (AID 2283033); conditions: primary human endothelial cells (HUVEC); actives raise or lower the signal
In short: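 Primary human umbilical vein endothelial cells, 4H stimulation system, treated for 24 h; cell-surface VCAM-1 quantified by ELISA. Bidirectional fitting against DMSO; cytotoxicity tracked by SRB total-protein staining in parallel cultures.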

[19] = read-out: Interferon-gamma inducible Protein 10 (IP10), CXCL10 (gene 3627); experiment: BSK_BE3C_IP10: BioMAP Diversity Plus: BE3C Assay for Interferon-gamma inducible Protein 10 (IP10) Biomarker Activity (AID 2283034); conditions: primary human bronchial epithelial cells; actives raise or lower the signal
In short: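 Primary human bronchial epithelial cells, with IP-10 measured by ELISA 24 hours after chemical dosing. Bidirectional fit against DMSO; cytotoxicity checked by SRB total protein staining in parallel cultures.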

[20] = target: human Vitamin D Receptor (VDR), VDR (gene 7421) (UniProt P11473); experiment: ATG_VDR_TRANS: Attagene TRANS-FACTORIAL HepG2 Assay for human Vitamin D Receptor (VDR) (AID 2283022; active = hit-call score of the fitted dose curve at least 0.9, where 1 is the maximum)
Chain of human Vitamin D Receptor (VDR), VDR (gene 7421) (P11473 whole entry, looked up): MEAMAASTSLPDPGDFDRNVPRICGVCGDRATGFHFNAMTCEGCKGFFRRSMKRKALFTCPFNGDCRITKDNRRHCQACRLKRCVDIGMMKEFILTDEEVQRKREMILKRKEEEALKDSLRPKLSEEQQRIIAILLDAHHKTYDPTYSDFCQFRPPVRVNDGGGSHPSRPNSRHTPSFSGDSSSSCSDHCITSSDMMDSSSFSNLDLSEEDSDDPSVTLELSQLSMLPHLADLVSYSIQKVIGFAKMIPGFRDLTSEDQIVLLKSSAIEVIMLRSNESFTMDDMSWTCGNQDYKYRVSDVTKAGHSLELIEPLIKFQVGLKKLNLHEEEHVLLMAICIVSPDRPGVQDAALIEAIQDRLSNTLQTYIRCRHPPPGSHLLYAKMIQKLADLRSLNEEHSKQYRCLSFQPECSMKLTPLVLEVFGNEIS
In short: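 Multiplexed TRANS reporter in HepG2; 24 h treatment; reporter mRNA by RT-PCR plus capillary electrophoresis; upregulation scored relative to DMSO.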

Measured: AC50

Chain of E-selectin (Homo sapiens) (P16581 whole entry, looked up): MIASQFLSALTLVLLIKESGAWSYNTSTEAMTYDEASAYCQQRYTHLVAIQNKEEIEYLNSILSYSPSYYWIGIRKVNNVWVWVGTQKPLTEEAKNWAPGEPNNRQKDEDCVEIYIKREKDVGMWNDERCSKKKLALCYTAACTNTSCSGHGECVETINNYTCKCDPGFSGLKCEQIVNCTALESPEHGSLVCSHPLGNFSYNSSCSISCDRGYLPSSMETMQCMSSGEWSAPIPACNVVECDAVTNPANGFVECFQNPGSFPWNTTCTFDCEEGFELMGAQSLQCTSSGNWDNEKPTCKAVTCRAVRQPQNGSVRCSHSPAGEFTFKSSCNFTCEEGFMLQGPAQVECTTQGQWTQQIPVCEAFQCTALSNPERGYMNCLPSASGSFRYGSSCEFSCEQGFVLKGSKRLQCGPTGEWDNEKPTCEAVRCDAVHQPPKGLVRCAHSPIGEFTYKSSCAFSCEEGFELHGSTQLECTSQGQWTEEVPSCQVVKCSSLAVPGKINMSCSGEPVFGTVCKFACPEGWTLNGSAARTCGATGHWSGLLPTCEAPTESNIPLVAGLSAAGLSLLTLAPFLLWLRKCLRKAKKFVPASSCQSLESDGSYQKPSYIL

CCOP(=S)(OCC)Oc1ccc(S(C)=O)cc1 (centres undefined)
not listed: [20]
inactive: all other assays above

O=C(O)C(Cl)(Cl)Cl
not listed: [8]
inactive: all other assays above

COP(=S)(OC)Oc1ccc(S(=O)(=O)N(C)C)cc1
active: [5] 32.3 µM
not listed: [6]
inactive: all other assays above

ClC1(Cl)C2(Cl)C3(Cl)C4(Cl)C(Cl)(Cl)C5(Cl)C3(Cl)C1(Cl)C5(Cl)C24Cl (centres undefined)
inactive: all assays above

CCOP(=S)(OCC)Oc1nc(Cl)c(Cl)cc1Cl
active: [1] 37.1 µM | [3] 33.1 µM | [4] 20 µM | [5] 28.2 µM | [6] 31.1 µM | [10] 39 µM | [11] 32 µM | [18] 15.8 µM
not listed: [8]
inactive: all other assays above

O=C(O)C(F)(F)C(F)(F)C(F)(F)C(F)(F)C(F)(F)C(F)(F)C(F)(F)C(F)(F)C(F)(F)C(F)(F)F
active: [1] 30.5 µM | [2] 25.3 µM and 5.25 µM and 5.23 µM | [3] 30.7 µM | [4] 32.3 µM | [5] 29.7 µM | [7] 35.3 µM | [9] 29.3 µM and 5.53 µM and 5.54 µM | [10] 37.8 µM | [11] 31 µM | [12] 31.8 µM | [13] 25.5 µM and 2.72 µM and 4.77 µM | [14] 5.29 µM | [15] 32.1 µM | [17] 9.29 µM and 4.71 µM and 4.92 µM | [18] 33.2 µM | [19] 8.5 µM and 2.27 µM and 2.29 µM
inactive: [1] | [3] | [4] | [5] | [7] | [20] | [11] | [12] | [14] | [15] | [16] | [18]

Oc1ccc(-c2ccccc2)cc1
not listed: [6]
inactive: all other assays above

O=[N+]([O-])c1ccc2c3c(cccc13)CC2
active: [5] 13.7 µM | [10] 8.8 µM
not listed: [8]
inactive: all other assays above

Oc1c(I)cc(I)cc1I
inactive: [20] | [13] | [14]
active: [1] 11.3 µM | [2] 8.87 µM | [3] 11.9 µM | [4] 20 µM | [5] 9.5 µM | [6] 11.5 µM | [7] 34.9 µM | [9] 6.77 µM | [10] 13 µM | [11] 12.7 µM | [12] 20 µM | [15] 12.7 µM | [16] 12.5 µM | [17] 3.97 µM | [18] 20 µM | [19] 4.41 µM

OCc1ccco1
not listed: [6]
inactive: all other assays above

CCN1CCC2(CC1)COc1cc3c(cc12)N(C(=O)c1ccc(-c2ccc(-c4nnc(C)o4)cc2C)cc1)CC3
active: [1] 28 µM | [2] 13.8 µM | [3] 14 µM | [4] 26 µM | [5] 13 µM | [6] 18.4 µM | [7] 32.3 µM | [10] 6.51 µM | [11] 12 µM | [12] 23.1 µM | [13] 12.9 µM | [15] 18.7 µM | [17] 10.5 µM | [18] 27.8 µM | [19] 14.4 µM
inactive: [20] | [9] | [14] | [16]
